Inhibition data for 99 compounds are collected here from PubChem BioAssay AID1259343 (VanderVen Lab, College of Veterinary Medicine, Cornell …, 2017).

The whole screen tested about 6,200 compounds, of which about 2,900 (47%) were called active. The set was probably picked from earlier hits. The list shows a part of the results. Values without a mark were called inactive. Cut-off read from the data, not from the text of the source: active = inhibition above about 50%; inactive = the rest.

The experiment can be described thus: Mycobacterium tuberculosis growth inhibition, primary screen (AID 1259343). Conditions: inhibition: at 10 µM, stronger effect = higher value; outcome: 10 uM.
The term inhibition denotes the relative decrease from the control value, in per cent. Turning to `CCN1CCN(c2cc3c(cc2F)c(=O)c(C(=O)O)cn3C2CC2)CC1`, the inhibition was 99.3% (active). To `COc1ccc(C(=O)C2CCCN(Cc3nc(-c4ccc(F)cc4)cs3)C2)c(OC)c1` (centres undefined) belongs 31.3%; to `Cc1nc(CCNC(=O)c2cc(COc3ccc4c(c3)CCCC4)on2)sc1C`, 67.7% (active). To `CCc1ccc(CNC(=O)Nc2ccc(C#N)cc2)s1` belongs 56.1% (active); to `Cc1c(C(=O)NCc2ccc(C(F)(F)F)cc2)sc(=O)n1Cc1ccc(F)cc1`, 20.5%; to `Cc1ccc(-c2nc(N3CCN(CCO)CC3)ncc2-c2ccccc2C)cc1`, -0.32%. To `Cc1ccc(-c2nc(CN3CCN(c4ccc(Cl)cn4)CC3)c(C)o2)o1` belongs 47.3%; to `COc1ccc(Cl)cc1C(=O)Nc1cc(C)nn1-c1nc(C)cc(=O)[nH]1`, 101% (active); to `Cc1cnc(NC(=O)C(C)Oc2cccc(Cl)c2)s1` (centres undefined), 9.6%.

`COc1cc(/C=C/C(=O)Nc2cc(C)nn2-c2nc3c(c(=O)[nH]2)CCC3)cc(OC)c1OC`: the inhibition is 2.27%.

Consider `CCCC(C)NC(=O)COc1ncnc2scc(-c3ccc(C)cc3)c12` (centres undefined), for which the inhibition is 49.2%.

Turning to `CCNC(=O)NC(=O)C(C)Sc1nnc(Nc2ccc(C)cc2)s1` (centres undefined), the inhibition was 99.2% (active). For the compound `O=C(O)c1c[nH]c2c(ccc3ccccc32)c1=O`, the inhibition entry was “inactive”. For the compound `CCC(=O)c1ccc(OCc2cc(-c3ccccc3)on2)cc1`, the inhibition is 92.5% (active). For `Fc1ccc(CC2CCN(Cc3nc(CC4CC4)no3)CC2)cc1` the value was 83.5% (active). For `CCc1ccc(C(=O)Nc2ncc(C)s2)s1`, the inhibition is 62.1% (active). In the case of `Nc1[nH]c(N=Nc2nc3c(s2)CCCC3)c2ccccc12`, the inhibition was -27.1%.

With `O=C(CC1C=CCC1)Nc1nc2c(Cl)c(Cl)ccc2s1` (centres undefined), the inhibition was 48.5%. With `Cc1cc(C)n(-c2nc(NC(C)C)nc(NC(C)(C)C)n2)n1`, the inhibition is 101% (active). For `NC(Cc1ccc(Cl)cc1)c1csc(Nc2ccc(-c3ccccc3)nn2)n1` (centres undefined) the value was 91.2% (active); for `C=CCn1c(COc2ccc3ccccc3c2)nc2ccccc21`, 26.8%. For `Cc1ccc(Cn2ncc3c(N4CCN(CCOc5ccc(C)cc5)CC4)ncnc32)cc1` the value was 24.2%; for `COc1ccc(C(=O)Nc2cc(C)nn2-c2nc(C)c(C)c(=O)[nH]2)c(OC)c1`, 26.6%. To `CCCc1ccc(C(O)c2ncc(-c3ccccc3F)[nH]2)cc1` (centres undefined) belongs 21.1%; to `CCNC(=S)NN=Cc1ccco1`, 1.13%.

Consider `O=S(=O)(Nc1ccc2c(c1)OC1(CCCC1)O2)c1cccs1`, for which the inhibition is 27%.

As for `Clc1ccccc1Cc1noc(CN2CCN(Cc3ccccc3)CC2)n1`, the inhibition was 51.2% (active). To `CCCCS(=O)(=O)NCC1CCCCC1` belongs 25.9%; to `c1ccc2c(c1)oc1c(NCC3CCCCC3)ncnc12`, 23.3%.

As for `CCCSc1nsc(SCCC)c1C#N`, the inhibition was 97.4% (active). Turning to `CN(Cc1nc(-c2ccc3c(c2)OCO3)no1)CC1COc2ccccc2O1` (centres undefined), the inhibition entry was “inactive”.

Consider `O=C(CN1C(=O)CC2(CCCC2)C1=O)c1ccc(Cl)s1`, for which the inhibition is -28.2%. For `CC(C)CCNC(=O)Cc1csc(SCc2ccc(Cl)cc2)n1` the value was 68.8% (active); for `Cc1ccc(C(=O)OC(C)CN2CCN(C)CC2)cc1` (centres undefined), -10.1%; for `CC(C)(C)OC(=O)NCC1CCCCN1C(=O)c1cc(-c2ccccc2F)on1` (centres undefined), 14%. Consider `O=c1c2ccccc2nnn1CSc1ccc(F)cc1`, for which the inhibition was 72.2% (active). With `CSc1nc2c(c(-c3ccc(O)cc3)c1C#N)CCC2`, the inhibition was 48.4%.

Turning to `O=C(CCOc1ccccc1)NC12CC3CC(CC(C3)C1)C2`, the inhibition is 87.8% (active). `CCCCc1nnc(-c2cc3ccccc3[nH]2)o1`: the inhibition was 18.4%.

Consider `Clc1ccc(C=Nc2ccc3c(c2)OCO3)cc1`, for which the inhibition is 82.9% (active). As to `CC(C)Cc1ccc(-c2csc(NC(=O)C3COCCO3)n2)cc1` (centres undefined), the inhibition was 90.5% (active).

For the compound `COc1ccc(Nc2ccc(Nc3ccc([N+](=O)[O-])cc3[N+](=O)[O-])cc2)cc1`, the inhibition is 94.7% (active). As for `CCCC(C)NC(=O)c1cc(Cl)c[nH]1` (centres undefined), the inhibition was 10.3%. In the case of `Cc1ccc(C2=NN(C(=O)CN3CCc4ccccc4C3)C(c3ccccc3C)C2)c(C)c1` (centres undefined), the inhibition was 40.4%. For `Cc1ccc(S(=O)(=O)NC(=O)c2cccc(F)c2)cc1C` the value was 79% (active); for `O=c1[nH]nc(SCc2cc(Cl)ccc2Cl)c(=O)[nH]1`, 54.7% (active). On to `O=C(NNC(=O)C1COc2ccccc2O1)c1cccc(C(F)(F)F)c1` (centres undefined), for which the inhibition was -52.4%. For `C=CCn1c(SCCCC)nc(O)cc1=O` the value was 33.7%; for `Cc1ccc(Cn2ncc3c(N4CCC(C)CC4)ncnc32)cc1`, 25.7%; for `Cc1cc2nc(CN(C)Cc3nc(Cc4cccc(C(F)(F)F)c4)no3)[nH]c2cc1C`, “inactive”. Consider `CC(Oc1ccc(-n2cnc(-c3ccccc3)c2)cc1)C(N)=O` (centres undefined), for which the inhibition was 43.6%. For `CC(C)(C)c1nnc2sc(SCC(=O)NCC3CCCCC3)nn2c1=O`, the inhibition is 73.1% (active). To `CC(C)Cn1ccnc1NC(=O)c1cccc(C(F)(F)F)c1` belongs 52.5% (active); to `Cc1ccc(Cn2nnc3c(SCc4cccnc4)ncnc32)cc1`, 58.1% (active).

In the case of `COC(=O)c1ccc(-c2noc(CN3CCC(C(O)Cc4ccccc4)CC3)n2)cc1` (centres undefined), the inhibition is 14.8%. For `CCCC(C)NC(=O)CSc1nnc(Nc2ccc(CC)cc2)s1` (centres undefined) the value was 84.9% (active). To `COCC(C)NC(=O)C12CCC(C)(C(=O)O1)C2(C)C` (centres undefined) belongs 100% (active); to `COC(=O)CNC(=O)c1ccc([N+](=O)[O-])o1`, 44.5%. For `O=S(=O)(NC1CCc2cc(F)ccc21)c1ccc2c(c1)CCC2` (centres undefined) the value was 10.6%; for `c1ccc(-c2nnc3n2NC(c2ccc4c(c2)OCO4)S3)cc1` (centres undefined), -2.01%. For `C(=C\c1ccccc1)/CSc1n[nH]c(-c2cccnc2)n1`, the inhibition was 96.6% (active). For `CN(CCOc1ccccc1)C(=O)c1cc(Br)c[nH]1` the value was 101% (active); for `CCCCNC(=S)NN=Cc1cccs1`, 103% (active); for `COc1ccc(Nc2c([N+](=O)[O-])ccc3c2=NC2(CCCCC2)N=3)cc1`, 47.2%. To `Cc1cc(=O)[nH]c(-n2nc(C3CC3)cc2NC(=O)c2cc3ccccc3o2)n1` belongs -20.2%; to `COc1ccc(Nc2ccc3c(C4CC4)noc3n2)cc1`, 85.2% (active); to `CC(C)c1cc(=O)[nH]c(-n2nc(-c3cccs3)cc2NC(=O)c2ccc(F)cc2F)n1`, 99.7% (active). On to `Fc1ccc(OCc2nnc3sc(C4CC4)nn23)cc1`, for which the inhibition was 67% (active). For the compound `CCCC(CCC)C(=O)Nc1cc(-c2cccs2)nn1-c1nc(C)cc(=O)[nH]1`, the inhibition is 99% (active). In the case of `O=C1N=C2OC=C(C(=O)Nc3ccc(-n4cccc4)cc3)N2CCN1`, the inhibition is 89.4% (active). To `Cc1ccc(C(=O)N2CCCC(C(=O)c3cccc4ccccc34)C2)s1` (centres undefined) belongs 11.3%; to `O=C(c1ccc(C(F)(F)F)c(F)c1)N1CCC(Cc2ccc(F)cc2)CC1`, 87% (active). To `CCSc1nnc2c(n1)OC(c1ccc(OCc3ccccc3)cc1)Nc1ccccc1-2` (centres undefined) belongs 83% (active); to `O=C(Nc1nncs1)c1ccc(C2CCCCC2)cc1`, 82.1% (active).

In the case of `c1csc(-c2noc(CN3CCCN(c4nc5ccccc5s4)CC3)n2)c1`, the inhibition is 91.6% (active). To `Cc1cccc2sc(NC(=O)C3CC4CCC3C4)nc12` (centres undefined) belongs 85.8% (active); to `CCOC(=O)CSc1ncnc2c1nnn2-c1ccc(OC)cc1`, 3.35%. For `O=S(=O)(CCCOc1ccc2c(c1)OCO2)N1CCCCCC1` the value was 86% (active); for `Cc1ccn(C(=O)Cc2csc(-c3ccccn3)n2)c(=NC2CCCCC2)c1`, -7.81%; for `O=C(Cn1nnc(-c2cccs2)n1)c1ccc(Cl)s1`, 77.8% (active). For `Cc1cc(C)cc(N2C(=O)C3N=NN(c4ccc(Br)c(C)c4)C3C2=O)c1` (centres undefined) the value was 89% (active); for `O=C(Nc1nnc(SCCc2ccccc2)s1)C1CCCCC1`, 3.18%; for `c1ccc2oc(COc3ccc4c(C5CC5)noc4n3)cc2c1`, 81.1% (active). On to `Cc1cc(NC(=O)C23CC4CC(CC(C4)C2)C3)n(-c2nc3c(c(=O)[nH]2)CCC3)n1`, for which the inhibition was 101% (active). For `CN(Cc1ccccc1C#N)c1ccc2ccccc2c1` the value was 30.3%; for `CC(NS(=O)(=O)c1ccc(Cl)c(C(F)(F)F)c1)C1CC2CCC1C2` (centres undefined), “inactive”; for `Cc1ccc(F)c(OCC2CN(CC(C)O)CCO2)c1` (centres undefined), 102% (active).

Consider `COC(=O)c1ccc(CN(Cc2ccc(C)o2)C2CC2)o1`, for which the inhibition is 66.2% (active). To `COC(=O)CCc1nnc(NS(=O)(=O)c2ccc(C)c(C)c2)s1` belongs 48.8%. To `Cn1c(SC2CCCc3ccccc32)nnc1-c1ccco1` (centres undefined) belongs 27.9%; to `O=C(Nc1ccc(-n2cccn2)cc1)C1CCN(Cc2ccccn2)CC1`, 90.4% (active); to `Cc1ncsc1C(=O)Nc1scc(C2CCCCC2)c1C(N)=O`, 24.3%. For `CCN1CCc2c(sc(NC(=O)C3CC3)c2-c2nc3ccccc3s2)C1` the value was 36%; for `CN(Cc1nc(Cc2ccccc2Cl)no1)C1CCCCC1`, 65.6% (active). As for `Cn1c(Cl)cnc1C1CC(c2cc(Cl)ccc2O)=NN1` (centres undefined), the inhibition is 101% (active). `CSCCC(=O)N1CCCC(C(=O)Nc2ccc(-c3cccc(F)c3)cc2)C1` (centres undefined): the inhibition was 36.2%. `O=S(=O)(Nc1ccc(Br)c(C(F)(F)F)c1)c1ccc(F)cc1`: the inhibition is 81.1% (active). For `Nc1ccc(-c2ccc(-c3nc(CCCc4ccccc4)no3)cn2)cn1` the value was 59.3% (active); for `S=c1[nH]cc(-c2ccc(Cl)cc2)o1`, -9.85%.
